# Records with an inconclusive call do not appear. Unmarked numbers belong to inactive results. Activity calls are given as the source filed them. The call rests on the fitted dose curve; in most records, active means well fitted activation curve with a large enough effect; inconclusive means small, poorly fitted or top-dose-only effect; inactive means no such curve, though single readings can be large or run the other way.
# Molecular target: Cellular tumor antigen p53 (Homo sapiens) (UniProt P04637)
# Sequence (P04637 whole entry, looked up): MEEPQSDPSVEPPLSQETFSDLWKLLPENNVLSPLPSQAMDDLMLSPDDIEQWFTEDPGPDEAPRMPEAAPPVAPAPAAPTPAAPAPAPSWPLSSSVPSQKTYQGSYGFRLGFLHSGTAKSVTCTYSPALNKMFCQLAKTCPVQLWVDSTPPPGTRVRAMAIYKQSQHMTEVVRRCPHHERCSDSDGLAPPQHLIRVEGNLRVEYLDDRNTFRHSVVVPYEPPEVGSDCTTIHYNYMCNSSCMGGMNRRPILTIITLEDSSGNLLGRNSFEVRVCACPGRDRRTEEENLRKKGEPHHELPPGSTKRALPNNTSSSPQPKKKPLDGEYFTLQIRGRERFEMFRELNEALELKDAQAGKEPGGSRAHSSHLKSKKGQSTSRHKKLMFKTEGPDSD
# Experiment: Primary qHTS for small molecule compounds that upregulate eGFP-tagged delta133p53alpha (in N-terminal) cells. (AID 2060322); further: nearly all actives have a fitted effect of over 75% in size;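 on activation: series mostly up to about 56 µM; 0% = DMSO vehicle and 100% = reference activator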
# Details: NCI-H358 eGFP-delta133p53alpha fluorescence, 24 h; activation: active compounds read high
# Summary of the method: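 NCI-H358 cells pre-induced 24 h with 10 ng/ml doxycycline to express N-terminal eGFP-delta133p53alpha, then dosed 24 h at 37C without doxycycline; fixed, Hoechst-stained, GFP intensity by laser scanning cytometry, normalized to DMSO (0%) and 57.5 uM 5-azacytidine (100%).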
# Potency means the concentration at half of the fitted maximal effect.
Compound,activation [%],Potency
CN(C)[C@@H](CCOc1cccc2ccccc12)c1ccccc1,8.7,
CC(CC(C#N)(c1ccccc1)C(C)C)N(C)C (centres undefined),-0.837,
CCC(=O)O[C@]1(C(=O)COC)[C@@H](C)C[C@H]2[C@@H]3CCC4=CC(=O)C=C[C@]4(C)C3(F)[C@@H](O)C[C@@]21C (some centres undefined),-4.18,
NS(=O)(=O)c1cc(C2(O)NC(=O)c3ccccc32)ccc1Cl (centres undefined),-33.3,
O=c1c(-c2ccccc2)c1-c1ccccc1,,30.9 µM (active)
Nc1nc(Cl)nc2c1ncn2[C@@H]1O[C@H](CO)[C@@H](O)[C@H]1F,-22.8,
CN(C)CC/C=C1\c2ccccc2Sc2ccc(Cl)cc21,0,
COc1ccc(OC(=O)N(CC(=O)O)Cc2ccc(OCCc3nc(-c4ccccc4)oc3C)cc2)cc1,-10.7,
Nc1ccc(S(=O)(=O)Nc2cnc3ccccc3n2)cc1,-24.3,
O=S1(=O)c2cccc3cccc(c23)N1CCCN1CCN(c2ccc(F)cc2)CC1,8.47,
C[C@]12C=CC(=O)N[C@@H]1CC[C@H]1[C@H]3CC[C@@H](C(=O)Nc4cc(C(F)(F)F)ccc4C(F)(F)F)[C@@]3(C)CC[C@@H]12,9.28,
CNC(=O)c1cccc(-c2ccc3c(N4CCOC[C@H]4C)nc(N4CCOC[C@H]4C)nc3n2)c1,19.5,
NC1CCN(c2cccc(Cl)n2)CC1,-10.7,
Cc1cccc(C)c1NC(=O)CC12CCCN1CCC2,5.86,
